Experiment [1] in a line: ATG_E_Box_CIS: Attagene CIS-FACTORIAL HepG2 Assay for human Enhancer Box (E-box) (AID 2282936). Particulars: HepG2 E-box cis-reporter transcription, actives raise or lower the signal. Put shortly:
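Cells: HepG2 (human liver), transient MRTU transfection. Exposure 24 h. RNA → oligo(dT) RT → PCR → 6-FAM label → HpaI → CE. Activity fitted both directions relative to DMSO.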

Experiment [2] can be described thus: ATG_M_61_CIS: Attagene CIS-FACTORIAL HepG2 Assay for M61 Transcription Factor (Internal Marker) (AID 2282937). As to conditions: HepG2 Attagene CIS-FACTORIAL M61 internal marker reporter; actives raise or lower the signal. In short, it runs like this: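 Human liver HepG2, transient MRTU transfection (cis promoter elements), 24 h compound. Total RNA → oligo(dT) RT → PCR → FAM label → HpaI → CE. Internal background marker; bidirectional fitting, DMSO = baseline.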

A short description of experiment [3]: ATG_EGR_CIS: Attagene CIS-FACTORIAL HepG2 Assay for human Early Growth Response 1 (EGR1) (AID 2282938). Particulars: HepG2 Attagene CIS-FACTORIAL EGR reporter mRNA; actives raise or lower the signal. In short, it runs like this:
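Transient transfection of human HepG2 with multiple cis-regulated reporter units, chemical exposure 24 h, total RNA isolated. Reverse transcription, PCR, fluorescent labelling and capillary electrophoresis quantify reporter transcripts; activity fitted bidirectionally against DMSO.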

Experiment [4] is described as follows: ATG_M_19_CIS: Attagene CIS-FACTORIAL HepG2 Assay for M19 Transcription Factor (Internal Marker) (AID 2282939). Particulars: HepG2 Attagene CIS-FACTORIAL M19 internal marker reporter; actives raise or lower the signal. Put shortly:
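Following a 24 h exposure, RNA from transfected HepG2 cells was reverse-transcribed, PCR-amplified with reporter-specific primers, end-labelled with 6-FAM and HpaI-digested before capillary separation. Values represent gain or loss versus DMSO.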

Experiment [5] can be described thus: ATG_Ets_CIS: Attagene CIS-FACTORIAL HepG2 Assay for human Erythroblast Transformation Specific (ETS) (AID 2282941). Particulars: HepG2 ETS cis-reporter transcription, actives raise or lower the signal. In short, it runs like this:
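HepG2 cells transfected with multiple cis-regulated reporter units measuring endogenous ETS-driven transcription, 24 h after dosing. Reporter mRNA quantified by RT-PCR with capillary electrophoresis; bidirectional fit relative to DMSO.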

The target of experiment [6] is Hepatocyte nuclear factor 3-beta (Homo sapiens) (UniProt Q9Y261). Nature of the experiment: ATG_FoxA2_CIS: Attagene CIS-FACTORIAL HepG2 Assay for human Forkhead box A2 (FOXA2) (AID 2282942). As to conditions: HepG2 cis-reporter transcription factor activity, 24 h; actives raise or lower the signal. In short, it runs like this:
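Transient MRTU transfection of HepG2 liver cells; 24 h treatment; total RNA → oligo(dT) RT → PCR → FAM primer extension → HpaI cut → CE. Bidirectional fit vs DMSO.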

A short description of experiment [7]: ATG_FoxO_CIS: Attagene CIS-FACTORIAL HepG2 Assay for human Forkhead box O (FoxO) (AID 2282943). As to conditions: HepG2 Attagene cis-reporter, FoxO element, mRNA; actives raise or lower the signal. In short, it runs like this: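 HepG2, transient MRTU transfection (cis element, endogenous TFs). Dose 24 h. TriZol RNA → oligo(dT) RT → PCR → 6-FAM primer extension → HpaI cut → CE. Gain/loss vs DMSO.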

Experiment [8] can be described thus: ATG_GATA_CIS: Attagene CIS-FACTORIAL HepG2 Assay for human GATA Binding Protein (AID 2282944). As to conditions: HepG2 GATA cis-element reporter, Attagene multiplex mRNA; actives raise or lower the signal. Put shortly:
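DMSO serves as negative control and baseline for bidirectional fitting of reporter mRNA changes. HepG2 cells bearing transiently transfected cis-promoter reporters were exposed 24 h; transcripts detected via RT-PCR and capillary electrophoresis.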

A short description of experiment [9]: ATG_GLI_CIS: Attagene CIS-FACTORIAL HepG2 Assay for human Zinc Finger Protein GLI1 (AID 2282945). Particulars: HepG2, Attagene cis-factorial reporter mRNA, GLI element; actives raise or lower the signal. Put shortly: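 Bidirectional curve fits relative to DMSO, using reporter mRNA levels from RT-PCR plus capillary electrophoresis. Cells were HepG2 transiently carrying cis-regulated reporter constructs, harvested 24 h after dosing.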

The nature of experiment [10]: ATG_ISRE_CIS: Attagene CIS-FACTORIAL HepG2 Assay for human Interferon Regulatory Factor 1 (IRF1) binding to an Interferon-Stimulated Response Element (ISRE) (AID 2282948). Particulars: HepG2 ISRE cis-reporter (Attagene), mRNA transcription readout; actives raise or lower the signal. In short, it runs like this: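 Transiently transfected HepG2 cells carrying cis-element reporter units, dosed 24 hours. Reporter mRNA quantified by RT-PCR, fluorescent primer extension, HpaI digestion and capillary electrophoresis. Bidirectional fitting relative to DMSO.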

The nature of experiment [11]: ATG_M_32_CIS: Attagene CIS-FACTORIAL HepG2 Assay for M32 Transcription Factor (Internal Marker) (AID 2282949).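 Also: background control marker of the multiplexed CIS panel rather than a real target.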 As to conditions: HepG2 Attagene cis-factorial M32 reporter, mRNA; actives raise or lower the signal. Put shortly: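 HepG2 cells transiently transfected with multiplexed cis-regulated reporter units, dosed 24 h. Reporter mRNA quantified by RT-PCR, 6-FAM labelling, HpaI digestion and capillary electrophoresis; bidirectional fit vs DMSO.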

Experiment [12] can be described thus: ATG_M_06_CIS: Attagene CIS-FACTORIAL HepG2 Assay for M06 Transcription Factor (Internal Marker) (AID 2282950). Particulars: HepG2 Attagene CIS-FACTORIAL M06 internal marker reporter; actives raise or lower the signal. Put shortly:
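Fluorescence-labelled RT-PCR products from cis-promoter reporter units, cut with HpaI and resolved by capillary electrophoresis, give the signal. Cells are human HepG2, dosed for 24 h. Serves as background control, fitted relative to DMSO.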

The target of experiment [13] is Hypoxia-inducible factor 1-alpha (Homo sapiens) (UniProt Q16665). In words: ATG_HIF1a_CIS: Attagene CIS-FACTORIAL HepG2 Assay for human Hypoxia Inducible Factor 1 (HIF1A) (AID 2282951). As to conditions: HepG2 Attagene cis-factorial HIF1a reporter transcription; actives raise or lower the signal. Put shortly:
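Transient MRTU transfection of human HepG2 liver cells, 24 h compound treatment, then total RNA isolation, oligo(dT) reverse transcription, PCR amplification, fluorescent labelling and capillary electrophoresis of reporter fragments. Gain or loss relative to DMSO.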

In experiment [14] the target is Hepatocyte nuclear factor 6 (Homo sapiens) (UniProt Q9UBC0). In words: ATG_HNF6_CIS: Attagene CIS-FACTORIAL HepG2 Assay for human Hepatocyte Nuclear Factor 6 (HNF6) (AID 2282952). Particulars: HepG2 Attagene cis-factorial HNF6 reporter transcription; actives raise or lower the signal. In short, it runs like this:
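HepG2 cells transiently transfected with cis-element-driven multiplexed reporter units measuring endogenous transcription factor activity. After 24 h exposure, reporter mRNA quantified by RT-PCR, FAM-labelled fragments and capillary electrophoresis; bidirectional fitting versus DMSO.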

A short description of experiment [15]: ATG_MRE_CIS: Attagene CIS-FACTORIAL HepG2 Assay for human Metal Responsive Element (MRE) (AID 2282954). Particulars: HepG2 MRE cis-reporter transcription, Attagene multiplex; actives raise or lower the signal. Put shortly:
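Transient MRTU transfection of HepG2 (FuGene 6); 24 h dosing; total RNA → oligo(dT) RT, PCR, 6-FAM primer extension, HpaI cut, CE. Bidirectional fit vs DMSO.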

Experiment [16] has as its target Paired box protein Pax-6 (Homo sapiens) (UniProt P26367). In words: ATG_Pax6_CIS: Attagene CIS-FACTORIAL HepG2 Assay for human Paired Box 6 (PAX6) (AID 2282956). Particulars: HepG2 CIS-FACTORIAL PAX6 reporter transcription, RNA readout; actives raise or lower the signal. Put shortly:
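HepG2 cells transiently transfected with cis-promoter-driven multiplexed reporter units sensing endogenous transcription factor activity; 24 h chemical exposure. Reporter mRNA quantified by RT-PCR, 6-FAM labelling, HpaI digestion and capillary electrophoresis; bidirectional fit versus DMSO baseline.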

Experiment [17] in a line: ATG_GRE_CIS: Attagene CIS-FACTORIAL HepG2 Assay for human Glucocorticoid Response Elements (GRE) (AID 2282947). Particulars: HepG2 GRE cis-reporter, Attagene multiplex mRNA; actives raise or lower the signal. In short, it runs like this: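 Transient MRTU transfection of human HepG2 liver cells; cis-regulated reporters report endogenous factors. 24 h dosing → RNA isolation → RT-PCR → 6-FAM primer extension → HpaI cut → CE fragment analysis. Bidirectional fit, DMSO negative control.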

The target of experiment [18] is Heat shock factor protein 1 (Homo sapiens) (UniProt Q00613). In words: ATG_HSE_CIS: Attagene CIS-FACTORIAL HepG2 Assay for human Heat Shock Transcription Factor 1 (HSE) (AID 2282953). Particulars: HepG2 HSE cis-reporter, Attagene RNA transcription; actives raise or lower the signal. Put shortly:
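After a 24 h incubation with test chemical, transfected HepG2 cells were harvested for RNA; reporter transcripts were measured by RT-PCR and capillary electrophoresis. Values reflect gain or loss of signal relative to DMSO.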

The nature of experiment [19]: ATG_PBREM_CIS: Attagene CIS-FACTORIAL HepG2 Assay for human Phenobarbital-responsive Enhancer Module (PBREM) (AID 2282955). Particulars: HepG2 PBREM cis-reporter, Attagene multiplexed transcription; actives raise or lower the signal. In short, it runs like this:
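Endogenous transcription factors in human liver HepG2 cells drive a PBREM cis-element reporter, whose transcript level after 24 h treatment is quantified by RT-PCR with capillary electrophoresis; activity fitted in both directions against DMSO.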

A structure can be active in one record and inactive in another. Calls of active or inactive are those of the source. The calls were made as follows: active = hit-call score of the fitted dose curve at least 0.9, where 1 is the maximum; inactive = score below 0.9.

Sequence of Hypoxia-inducible factor 1-alpha (Homo sapiens) (Q16665 whole entry, looked up, the tested form may be a part): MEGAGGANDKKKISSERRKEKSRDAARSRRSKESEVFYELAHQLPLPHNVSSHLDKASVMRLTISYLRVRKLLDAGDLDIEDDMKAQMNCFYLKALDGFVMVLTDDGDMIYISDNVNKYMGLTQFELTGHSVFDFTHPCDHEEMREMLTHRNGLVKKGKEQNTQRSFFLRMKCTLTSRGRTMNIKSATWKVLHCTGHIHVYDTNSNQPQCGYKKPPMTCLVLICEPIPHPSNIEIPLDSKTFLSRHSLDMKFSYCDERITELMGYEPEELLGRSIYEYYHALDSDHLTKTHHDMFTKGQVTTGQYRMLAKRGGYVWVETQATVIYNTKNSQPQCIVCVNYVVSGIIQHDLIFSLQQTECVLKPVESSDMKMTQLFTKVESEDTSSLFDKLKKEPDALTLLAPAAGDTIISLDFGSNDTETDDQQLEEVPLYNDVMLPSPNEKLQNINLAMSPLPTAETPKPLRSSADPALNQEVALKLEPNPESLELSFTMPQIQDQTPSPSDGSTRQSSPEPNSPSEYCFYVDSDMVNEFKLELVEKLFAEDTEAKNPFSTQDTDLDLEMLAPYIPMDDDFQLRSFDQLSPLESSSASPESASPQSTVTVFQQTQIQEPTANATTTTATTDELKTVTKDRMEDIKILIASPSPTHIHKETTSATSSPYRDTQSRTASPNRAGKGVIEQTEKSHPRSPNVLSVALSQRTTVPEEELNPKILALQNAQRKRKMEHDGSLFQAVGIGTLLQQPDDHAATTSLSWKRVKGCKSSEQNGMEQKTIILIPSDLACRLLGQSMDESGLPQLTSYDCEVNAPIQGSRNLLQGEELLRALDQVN
Sequence of Hepatocyte nuclear factor 3-beta (Homo sapiens) (Q9Y261 whole entry, looked up): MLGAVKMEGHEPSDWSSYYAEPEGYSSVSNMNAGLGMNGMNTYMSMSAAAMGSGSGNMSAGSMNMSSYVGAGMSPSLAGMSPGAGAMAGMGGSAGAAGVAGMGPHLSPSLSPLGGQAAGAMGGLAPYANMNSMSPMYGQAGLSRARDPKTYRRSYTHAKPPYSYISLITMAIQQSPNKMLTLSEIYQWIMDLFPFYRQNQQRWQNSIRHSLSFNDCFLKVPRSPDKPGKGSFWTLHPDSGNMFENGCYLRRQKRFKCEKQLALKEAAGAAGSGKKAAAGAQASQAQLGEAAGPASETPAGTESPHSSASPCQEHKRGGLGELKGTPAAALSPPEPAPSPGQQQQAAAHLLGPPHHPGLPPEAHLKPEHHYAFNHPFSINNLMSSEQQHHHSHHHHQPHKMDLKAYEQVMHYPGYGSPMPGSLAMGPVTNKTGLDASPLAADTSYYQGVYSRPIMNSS
Sequence of Hepatocyte nuclear factor 6 (Homo sapiens) (Q9UBC0 whole entry, looked up, the tested form may be a part): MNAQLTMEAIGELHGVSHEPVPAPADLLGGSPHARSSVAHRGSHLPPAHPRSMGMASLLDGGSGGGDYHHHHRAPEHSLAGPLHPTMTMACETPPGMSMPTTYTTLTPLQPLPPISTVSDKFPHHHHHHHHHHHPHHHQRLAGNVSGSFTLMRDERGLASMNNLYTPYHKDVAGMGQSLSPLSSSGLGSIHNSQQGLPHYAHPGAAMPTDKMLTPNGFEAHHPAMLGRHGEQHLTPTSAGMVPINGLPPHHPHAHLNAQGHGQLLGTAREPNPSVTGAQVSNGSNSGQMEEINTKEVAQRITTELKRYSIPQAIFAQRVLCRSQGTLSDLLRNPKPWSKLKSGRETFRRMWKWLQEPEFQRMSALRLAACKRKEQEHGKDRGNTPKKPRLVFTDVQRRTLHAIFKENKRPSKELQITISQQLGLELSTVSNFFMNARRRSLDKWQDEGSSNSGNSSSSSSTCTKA
Sequence of Heat shock factor protein 1 (Homo sapiens) (Q00613 whole entry, looked up): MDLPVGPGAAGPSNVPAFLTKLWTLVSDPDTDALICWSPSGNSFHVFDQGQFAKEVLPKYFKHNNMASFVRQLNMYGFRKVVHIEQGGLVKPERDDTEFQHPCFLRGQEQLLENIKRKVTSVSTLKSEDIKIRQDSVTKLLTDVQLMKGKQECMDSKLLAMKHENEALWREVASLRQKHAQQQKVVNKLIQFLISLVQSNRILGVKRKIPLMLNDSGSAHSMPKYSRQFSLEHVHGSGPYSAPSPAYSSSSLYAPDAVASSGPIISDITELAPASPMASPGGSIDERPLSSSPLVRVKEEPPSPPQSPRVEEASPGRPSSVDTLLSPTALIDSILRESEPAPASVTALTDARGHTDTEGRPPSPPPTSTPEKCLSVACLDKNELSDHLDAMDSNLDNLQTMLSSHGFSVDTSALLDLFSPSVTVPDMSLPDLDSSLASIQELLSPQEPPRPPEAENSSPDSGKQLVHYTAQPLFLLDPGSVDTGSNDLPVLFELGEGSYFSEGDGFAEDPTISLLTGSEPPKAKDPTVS
Sequence of Paired box protein Pax-6 (Homo sapiens) (P26367 whole entry, looked up): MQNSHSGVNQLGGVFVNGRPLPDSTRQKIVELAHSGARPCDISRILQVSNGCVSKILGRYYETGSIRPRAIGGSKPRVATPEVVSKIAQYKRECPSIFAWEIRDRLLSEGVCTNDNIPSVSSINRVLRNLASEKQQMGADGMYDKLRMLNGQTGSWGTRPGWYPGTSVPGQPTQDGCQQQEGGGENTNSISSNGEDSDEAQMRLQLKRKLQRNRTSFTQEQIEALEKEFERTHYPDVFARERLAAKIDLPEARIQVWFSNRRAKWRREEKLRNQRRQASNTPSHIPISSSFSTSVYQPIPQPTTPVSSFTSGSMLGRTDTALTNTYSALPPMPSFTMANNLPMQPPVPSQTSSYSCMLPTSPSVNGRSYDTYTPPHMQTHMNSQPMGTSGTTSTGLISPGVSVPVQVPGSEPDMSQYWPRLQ

In the case of `CCNc1nc(N)nc(Cl)n1`, the outcome in experiment [1], in experiment [2], in [3], in [4], in [5] and in experiment [6] was inactive. Besides, the call in experiment [7], in [8], in experiment [9], in [10], in experiment [11] and in experiment [12] was inactive. Further, the molecule was classed as inactive in experiment [13], in [14], in experiment [15] and in experiment [16].
Regarding `CC1(C)C(C=C(Cl)Cl)C1C(=O)OCc1cccc(Oc2ccccc2)c1` (configuration not stated), the outcome in experiment [1], in experiment [2], in [3], in experiment [4], in [5] and in experiment [6] was inactive. The result in [7], in [8], in experiment [9], in experiment [17], in experiment [10] and in experiment [11] was inactive. The molecule was classed as inactive in experiment [12], in experiment [13], in experiment [14] and in [15].
For `C=CCOC(Cn1ccnc1)c1ccc(Cl)cc1Cl` (configuration not stated), the outcome in [1], in [2], in experiment [4], in [5], in experiment [6] and in experiment [7] was inactive. For the same molecule, the molecule was called inactive in experiment [8], in experiment [9], in experiment [17], in [10], in experiment [11] and in [12]. The outcome in experiment [14] was inactive. Also, the AC50 (in general, the concentration giving half of the maximal activity seen) in experiment [3] was 30.9 µM (active); in [13], 17.4 µM (active); in experiment [15], 24.5 µM (active).
`c1ccc(Nc2ccccc2)cc1`: the outcome in experiment [1], in experiment [2], in [3], in experiment [4], in experiment [5] and in [6] was inactive. Further, the call in [7], in [8], in [9], in [10], in [11] and in experiment [12] was inactive. Besides, the outcome in experiment [13], in experiment [14], in [18], in [15] and in experiment [16] was inactive. Moreover, the AC50 in experiment [13] was 100 µM (active).
With `CCCOC(=O)NCCCN(C)C`, the result in [1], in [2], in experiment [3], in experiment [4], in experiment [5] and in [6] was inactive. Moreover, the call in experiment [7], in experiment [8], in [9], in experiment [10], in experiment [11] and in [12] was inactive. Moreover, the call in [13], in experiment [14] and in experiment [15] was inactive.
In the case of `CSC(=O)c1cccc2nnsc12`, the result in [1], in experiment [2], in experiment [3], in [4], in [5] and in experiment [6] was inactive. Moreover, the molecule was called inactive in experiment [7], in experiment [8], in [9], in experiment [17], in experiment [10] and in [11]. The molecule was classed as inactive in [12], in [13], in [14], in experiment [15], in experiment [19] and in [16].
Consider `COC(=O)c1ccccc1C(=O)O`, for which the outcome in experiment [1], in [2], in [3], in [4], in [5] and in experiment [6] was inactive. In addition, the molecule was called inactive in [7], in experiment [8], in experiment [9], in experiment [17], in experiment [10] and in experiment [11]. Moreover, the molecule was classed as inactive in experiment [12], in [13], in experiment [14], in experiment [18] and in experiment [15].
Regarding `CCCCC(CC)CN1C(=O)C2C3C=CC(C3)C2C1=O` (configuration not stated), the result in experiment [1], in experiment [2], in experiment [3], in [4], in experiment [5] and in experiment [6] was inactive. In addition, the molecule was called inactive in [7], in [8], in experiment [9], in experiment [17], in experiment [10] and in experiment [11]. Moreover, the call in experiment [12] and in experiment [14] was inactive. The concentration at half-maximal activity (AC50) in experiment [13] was 50 µM (active); in experiment [15], 68.5 µM (active).

Values taken from PubChem BioAssay (EPA / NIEHS).
